Assay results: PubChem BioAssay (NCATS)
Results filed as inconclusive are left out. A number with no mark means an inactive call. Active and inactive are the calls of the source. Calls come from the whole dose curve; as a rule, active = well fitted cell-killing curve with a large enough effect; inconclusive = small, poorly fitted or top-dose-only effect, or effect the other way; inactive = no such curve, though single readings can be large or run the other way.

Test: Quantitative High-Throughput drug screen in 47 multiple myeloma cell lines against the NCATS MIPE library collection: EJM_DSMZ cell viability assay (AID 1918926; note: nearly all actives have a fitted effect of over 30% in size)
Conditions: EJM myeloma cell viability, CellTiter-Glo ATP, 48 h; series mostly up to 45.8 µM; viability, % of control: at the top concentration
Excerpt: PI: Beverly A. Mock Ph.D.
Laboratory of Cancer Biology and Genetics,
Center for Cancer Research, National Cancer Institute,
National Institute of Health, Bethesda, Maryland
Drug resistance and disease progression are common in multiple myeloma (MM) patients, underscoring the need for new therapeutic combinations. […] We hypothesized that effective combinations would reduce MYC expression and enhance p16 activity. […] These preclinical data identify potentially useful drug combinations for evaluation in drug-resistant MM and reveal potential mechanisms of combined drug sensitivity.
Described herein is the primary MIPE qHTS used to cherrypick compounds. Validated compounds were then further tested for potential synergistic activiy.
[1] Peat TJ, Gaikwad SM, Dubois W, Gyabaah-Kessie N, Zhang S, Gorjifard S, Phyo Z, Andres M, Hughitt VK, Simpson RM, Miller MA, Girvin AT, Taylor A, Williams D, D'Antonio N, Zhang Y, Rajagopalan A, Flietner E, Wilson K, Zhang X, Shinn P, Klumpp-Thomas C, McKnight C, Itkin Z, Chen L, Kazandijian D, Zhang J, Michalowski AM, Simmons JK, Keats J, Thomas CJ, Mock BA. Drug combinations identified by high-throughput screening promote cell cycle transition and upregulate Smad pathways in myeloma. Cancer Lett. 2023 Aug 1;568:216284. doi: 10.1016/j.canlet.2023.216284. Epub 2023 Jun 24. PMID: 37356470; PMCID: PMC10408729.
SEQUENCE No. (e.g., 1, 2, 3, etc.); […] (e.g., Cells, Incubation, Reagent, etc.); VALUE and DESCRIPTION.
1; Cells; 5 uL; white, solid bottom 1536-well Greiner assay plate.
2; Compounds; 23 nL; Kalypsis pin tool (Wako USA) equipped with a 1536-well pin head to transfer to the assay plates.
3; Incubation; 48 hours; 37C incubation.
4; Reagent;5uL; CellTiter Glo (Promega).
5; Detector; 425V; Luminescence; Viewlux PerkinElmer.
NOTES (numbers refer to Sequence numbers above)
1. The cell-based screening methods employed in this study were like those previously published. Briefly, the corresponding myeloma cell lines were screened in 1,536-well plates with 500 cells, 5-uL per well for inhibition of cell viability (assessed by measuring ATP levels with CellTiterGlo).
2. NCATS MIPE 4.0 library of approved and investigational drugs were added using the Kalypsis pin tool. Wells treated with DMSO only for 100% viability and media only wells for 0% viability were used as controls.
3. The assay plates were covered and incubated for 48 hours in a 37C, 5% CO2 incubator with controlled humidity.
4. After 48 hours, CellTilter-GloTM luminescent substrate mix (Promega) reagent was added to the assay plate and plates we incubated for 5 min at room temperature.
5. Signal was measured as median relative luminescence units on a ViewLux (PerkinElmer) multiplate reader.
[1] Heske CM, Davis MI, Baumgart JT, Wilson K, Gormally MV, Chen L, Zhang X, Ceribelli M, Duveau DY, Guha R, Ferrer M, Arnaldez FI, Ji J, Tran HL, Zhang Y, Mendoza A, Helman LJ, Thomas CJ. Matrix Screen Identifies Synergistic Combination of PARP Inhibitors and Nicotinamide Phosphoribosyltransferase (NAMPT) Inhibitors in Ewing Sarcoma. Clin Cancer Res. 2017 Dec 1;23(23):7301-7311. doi: 10.1158/1078-0432.CCR-17-1121. Epub 2017 Sep 12. PMID: 28899971; PMCID: PMC6636827.
Potency is the fitted concentration of half-maximal effect.

Structure (SMILES) | Potency | viability, % of control [%]
O=C1NC(=O)C(c2cnc3ccccn23)=C1c1cn2c3c(cccc13)CN(C(=O)N1CCOCC1)CC2 | 0.187 µM (active) | 
Cc1c(-c2cccc3c(CCCOc4cccc5ccccc45)c(C(=O)O)n(Cc4cccnc4)c23)c(COc2ccc(N3CCN([S+](=O)([O-])N(C)C)CC3)cc2)nn1C | 14.8 µM (active) | 
Cc1[nH]c(C=C2C(=O)Nc3ccc(S(=O)(=O)N(C)c4cccc(Cl)c4)cc32)c(C)c1C(=O)N1CCN(C)CC1 | 23.5 µM (active) | 
NS(=O)(=O)c1cc(Cl)c(Cl)c(S(N)(=O)=O)c1 |  | 110
CC(C)=CCCC(C)=CCCC(C)=CCCC(C)=CCCC(C)=CCCC(C)=CCCC(C)=CCCC(C)=CCCC(C)=CCO |  | 104
CN1N=C(N)c2cn([C@@H]3O[C@H](COP(=O)(O)O)[C@@H](O)[C@@H]3O)c3ncnc1c23 | 7.43 µM (active) | 
CN1[C@H]2CC[C@H]1CC(OC(=O)c1c[nH]c3ccccc13)C2 (stereo not given in full) |  | 89.6
C#C[C@]1(O)CC[C@H]2[C@H]3CCc4cc(OC)ccc4[C@H]3CC[C@@]21C | 13.2 µM (active) | 
CC(=O)O[C@]1(C(C)=O)CC[C@H]2[C@@H]3C=C(Cl)C4=CC(=O)[C@@H]5C[C@H]5[C@]4(C)[C@@H]3CC[C@@]21C | 11.8 µM (active) | 
CC(C)(O)CC(=O)NCCn1ccc2ncnc(Nc3ccc(Oc4cccc(C(F)(F)F)c4)c(Cl)c3)c21 | 1.87 µM (active) | 
CC(C)C[C@@H](N)[C@H](O)C(=O)N[C@H](C(=O)N[C@H](C(=O)N[C@@H](CC(=O)O)C(=O)O)C(C)C)C(C)C |  | 95.4
N#CC(c1ccnc(NCCc2cccnc2)n1)c1nc2ccccc2s1 (stereo not given) | 18.7 µM (active) | 
O=C(Nc1cccc2c(=O)cc(-c3nn[nH]n3)oc12)c1ccc(OCCCCc2ccccc2)cc1 |  | 76.8
CCC(C)SSc1ncc[nH]1 (stereo not given) | 13.2 µM (active) | 
COc1cc2c(cc1Cc1cccc(Cl)c1F)c(=O)c(C(=O)O)cn2[C@H](CO)C(C)C | 20.9 µM (active) | 
CC(=O)OCC(=O)[C@@]1(O)CC[C@H]2[C@@H]3CCC4=CC(=O)C=C[C@]4(C)[C@@H]3[C@@H](O)C[C@@]21C |  | 95.1
O[C@@H](COc1cccc2ncccc12)CN1CCN(C2c3ccccc3[C@@H]3[C@H](c4ccccc42)C3(F)F)CC1 (stereo not given in full) | 23.5 µM (active) | 
CN1CC(=O)N2C(Cc3c([nH]c4ccccc34)[C@H]2c2ccc3c(c2)OCO3)C1=O (stereo not given in full) |  | 81.9
CC(C)C[C@H](NC(=O)c1cc2ccccc2s1)C(=O)N1CCN(C(=O)[C@H](CO)NS(=O)(=O)c2ccc(Cl)cc2Cl)CC1 | 18.7 µM (active) | 
O=S(=O)(O)c1ccc2cc(N=Nc3cc(S(=O)(=O)O)c4cccnc4c3O)ccc2c1 | 16.6 µM (active) | 

Structure (SMILES) | Potency | viability, % of control [%]
C[C@@H](N)c1ccc(C(=O)Nc2ccnc3[nH]ccc23)cc1 | 23.5 µM (active) | 
CN(C)S(=O)(=O)c1ccc2c(c1)C(=Cc1cc3c([nH]1)CCCC3)C(=O)N2 | 4.69 µM (active) | 
Cc1nc(NC(=O)N2CCC[C@@H]2C(N)=O)sc1-c1csc(C(C)(C)C)n1 | 8.33 µM (active) | 
O=c1cc(-c2ccc(O)c(O)c2)oc2cc(O)cc(O)c12 |  | 97.4
C[C@@H]1[C@H](O)[C@@H](C)C=CC=CC=CC=CC=CC=CC=C[C@H](O[C@@H]2O[C@H](C)[C@H](O)[C@H](N)[C@@H]2O)C[C@@H]2O[C@](O)(C[C@@H](O)C[C@@H](O)[C@H](O)CC[C@@H](O)C[C@@H](O)CC(=O)O[C@H]1C)C[C@H](O)[C@@H]2C(=O)O |  | 119
COc1ccc(-c2cc3nccn3c(Nc3ncccc3C(N)=O)n2)cc1OC | 4.69 µM (active) | 
O=C(c1ccc(C=Cc2n[nH]c3ccccc23)cc1)N1CCNCC1 | 20.9 µM (active) | 
CCC(=C(c1ccc(O)cc1)c1ccc(OCCNC)cc1)c1ccccc1 | 23.5 µM (active) | 
NS(=O)(=O)c1ccc(Nc2nc(OCC3CCCCC3)c3[nH]cnc3n2)cc1 | 23.5 µM (active) | 
CCN(CC)CCCCNc1nc2cc(Cl)c(Cl)cc2nc1-c1ccc(-c2cccs2)s1 | 11.8 µM (active) | 
CN(C)CCN(C)C(=O)c1ccc(NC(=O)Nc2ccc(-c3nc(N4CCOCC4)c4ccn(CC(F)(F)F)c4n3)cc2)cc1 | 0.209 µM (active) | 
CN(C)CCOc1ccc(C(=C(CCCl)c2ccccc2)c2ccccc2)cc1 | 18.7 µM (active) | 
CCN1CCC(n2cc(CNc3cc(Cl)c4ncc(C#N)c(Nc5ccc(F)c(Cl)c5)c4c3)nn2)CC1 | 10.5 µM (active) | 
O=C1C(CCC(O)c2ccc(F)cc2)C(c2ccc(O)cc2)N1c1ccc(F)cc1 (stereo not given) |  | 90.7
Cc1ccc(C2=Nc3ccc(Cl)cc3OC2)cc1 |  | 102
CN(C)N=Nc1nc[nH]c1C(N)=O |  | 105
Cc1nc2c([nH]1)CCN(C(=O)c1ccc(NC(=O)c3ccccc3-c3ccccc3)cc1)c1ccccc1-2 |  | 89.2
Oc1cc(O)cc(C=Cc2ccc(O)c(O)c2)c1 | 20.9 µM (active) | 
OC[C@H]1O[C@@H](O[C@H]2[C@@H](O)[C@@](O)(CO)O[C@@H]2CO)[C@H](O)[C@@H](O)[C@@H]1O |  | 99.5
C[C@@]1(c2cc(-c3cncnc3)c(F)cc2F)CCSC(N)=N1 |  | 100
